# Screening data: PubChem, several laboratories
# BJeLR viability: BJeLR cell viability loss. 300,000 tested, 0.17% active. AID 1554. inhibition, % (test concentration not listed). BJeLR (HRASV12) viability, CellTiter-Glo ATP luminescence, 48 h; in the data active = inhibition above about 50%
# Sa RN4220 lethal: kills Staphylococcus aureus RN4220. 330,000 tested, 0.33% active. S. aureus RN4220 growth, OD600, 16 h. inhibition, % (no concentration beside the values); in the data active = inhibition above about 85%;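 also: plate controls were untreated cells for no effect and reference antibiotic for full effect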
# Sa ugtP lethal: compounds lethal to S. aureus RN4220 ugtP deletion mutant. OD600 growth, 16 h. growth inhibition, % (no concentration beside the values). 330,000 tested, 0.54% active; in the data active = growth inhibition above about 68%;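 also: plate controls were untreated wells for no effect and antibiotic for full effect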
# Mtb hypoxia inh: Mtb hypoxia fluorescent reporter inhibition. fluorescence inhibition, % (concentration not given with the values). AID 1159583. 300,000 tested, 0.1% active. M. tuberculosis hypoxia-regulated fluorescent reporter, fluorescence; in the data active = fluorescence inhibition mostly above about 23%, no sharp cut-off; inactive = mostly below about 17%
# CCHFV vOTU inh: blocks the CCHF virus ovarian tumor domain protease | CCHFV vOTU protease, Pep-AMC fluorescence | inhibition, % at 11.5 µM | 370,000 tested, 0.55% active; in the data active = inhibition above about 30%; also: 0% = vehicle wells with enzyme and 100% = no enzyme wells
# RecA intein inh: Mtb RecA intein splicing inhibition. P9WHJ3. cell-free RecA intein splicing, fluorescence. inhibition, % (test concentration not listed). 290,000 tested, 0.75% active. AID 2221; in the data active = inhibition above about 30%;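 also: 0% = vehicle wells and 100% = reference inhibitor control wells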
# Target sequence (P9WHJ3 whole entry, looked up): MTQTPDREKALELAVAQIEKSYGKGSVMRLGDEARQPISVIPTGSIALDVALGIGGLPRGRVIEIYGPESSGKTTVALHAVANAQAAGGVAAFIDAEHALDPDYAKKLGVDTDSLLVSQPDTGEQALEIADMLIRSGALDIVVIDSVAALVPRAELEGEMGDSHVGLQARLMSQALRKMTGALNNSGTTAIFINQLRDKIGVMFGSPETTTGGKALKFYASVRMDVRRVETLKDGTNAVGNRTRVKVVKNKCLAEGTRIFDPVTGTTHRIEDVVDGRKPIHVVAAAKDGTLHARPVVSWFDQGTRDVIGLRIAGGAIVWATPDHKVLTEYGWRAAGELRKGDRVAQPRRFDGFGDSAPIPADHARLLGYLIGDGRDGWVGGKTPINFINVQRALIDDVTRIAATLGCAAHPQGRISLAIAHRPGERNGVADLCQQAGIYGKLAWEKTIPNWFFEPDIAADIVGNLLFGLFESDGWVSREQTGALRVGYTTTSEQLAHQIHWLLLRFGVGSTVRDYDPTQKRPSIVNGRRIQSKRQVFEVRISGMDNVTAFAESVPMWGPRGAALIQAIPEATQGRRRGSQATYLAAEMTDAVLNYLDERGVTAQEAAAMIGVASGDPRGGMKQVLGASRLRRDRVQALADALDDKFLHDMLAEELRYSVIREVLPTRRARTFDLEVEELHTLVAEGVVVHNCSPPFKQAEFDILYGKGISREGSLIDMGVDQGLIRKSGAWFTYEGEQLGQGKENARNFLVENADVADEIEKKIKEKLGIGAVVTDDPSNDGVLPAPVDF
# An asterisk follows results filed as active; nt = no result shown. An excerpt weighted towards active compounds, which were near 1.6% of everything screened.
SMILES,BJeLR viability,Sa RN4220 lethal,Sa ugtP lethal,Mtb hypoxia inh,CCHFV vOTU inh,RecA intein inh
N#C/C(=C\c1ccco1)C(=O)NCC1CCCO1 (configuration not stated),5,3,15,-1,36*,3
Cc1onc(-c2c(F)cccc2Cl)c1C(=O)NC1C(=O)N2C1SC(C)(C)C2C(=O)O (configuration not stated),nt,100*,100*,24,nt,nt
Oc1c(Cl)c(Cl)c(Cl)c(Cl)c1Cl,-10,100*,100*,7,17,-2
CCCCC=CC(NC(=O)c1ccc(C(=O)OC)cc1)c1ccccc1 (configuration not stated),nt,2,-1,-12,nt,nt
O=C(Nc1ccccc1)C1=CC(c2ccccc2)CC(OCCCCO)O1 (configuration not stated),nt,-1,-1,1,nt,nt
CSc1ccc(COC(=O)c2cc([N+](=O)[O-])ccc2N2CCOCC2)cc1,56*,6,-3,9,-3,2
CC(C)(C)NC(=O)CSc1ncnc2c1nnn2Cc1ccccc1Cl,-1,-10,13,nt,2,61*
CCOC(=O)N1CCN(c2cc(N)c([N+](=O)[O-])cc2F)CC1,3,3,-4,7,35*,-1
Cc1ccc(Cn2ncn3c(cc4ccccc43)c2=O)cc1,8,2,93*,4,-2,16
CCOC(=O)N1CCN(c2ccc([N+](=O)[O-])cc2F)CC1C (configuration not stated),-11,8,0,-2,10,5
CC(C)(C)[C@]1(O)CCN2CC3c4ccccc4CCc4cccc(c43)C2C1 (some centres not stated),nt,6,-9,-13,nt,nt
NC(=O)C1CCCNc2c(F)cc([N+](=O)[O-])cc2C(=O)NC(CO)C(=O)NC(Cc2ccc(O)cc2)C(=O)N1 (configuration not stated),nt,1,-6,2,nt,nt
CC(C)CSC1=NSC2=NC(=O)/C(=C\c3cccs3)C(=N)N12,-13,41,4,10,-2,4
CSC1=N/C(=C\c2ccc(C)s2)C(=O)S1,-1,1,13,5,-5,-3
CC1CN(C(C)CO)C(=O)c2cccc(NC(=O)c3cnccn3)c2OC1CN(C)S(=O)(=O)c1ccc(F)cc1 (configuration not stated),nt,2,-3,6,nt,nt
O=C(c1cc([N+](=O)[O-])ccc1N1CCOCC1)N1CCN(c2ccccc2)CC1,56*,nt,nt,nt,8,-5
CNC[C@H](CC1CCCCC1)NC[C@H](Cc1ccccc1)NCCC12CC3CC(CC(C3)C1)C2,69*,nt,nt,nt,6,19
O=C(Nc1cccc(Cl)c1)C1=Cc2cc(Cl)ccc2OC1,6,15,22,24,12,12
CC1(C)CC(=O)C2=C(C1)OC(N)=C(C#N)C21CCN(C(=O)OCc2ccccc2)CC1,-3,15,2,-1,-9,0
CCOc1ccc(NC(=O)Nc2ccc3nsnc3c2)cc1,15,-2,-12,8,13,2
CN1CCN(c2ccc(NC(=O)c3ccc([N+](=O)[O-])o3)cc2Cl)CC1,-1,99*,101*,25,11,-6
CC(N=Cc1ccccc1O)c1ccccc1 (configuration not stated),5,4,3,8,-9,1
CC1CN(C(C)CO)C(=O)c2cc(NC(=O)Nc3ccc4c(c3)OCO4)ccc2OC1CN(C)S(=O)(=O)c1cccs1 (configuration not stated),nt,2,-3,7,nt,nt
CC(C)CC(NC(=O)c1nc[nH]c1C(=O)NCCNC(=O)OC(C)(C)C)C(=O)CNCCNC(=O)c1[nH]cnc1C(=O)NC(C)C(=O)OC(C)(C)C (configuration not stated),nt,8,2,12,nt,nt
Cc1ccc(C(=O)N/N=C\c2ccc([N+](=O)[O-])s2)cn1,-20,nt,nt,nt,15,-2
SMILES,BJeLR viability,Sa RN4220 lethal,Sa ugtP lethal,Mtb hypoxia inh,CCHFV vOTU inh,RecA intein inh
CCOC1OC(C(=O)N2CCCCCCC2)=CC(c2cn(C(C)=O)c3ccccc23)C1CCCO (configuration not stated),nt,6,0,7,nt,nt
Cc1ccc(S(=O)(=O)n2ccc3c(OCCOCCSCC(NC(=O)OC(C)(C)C)C(=O)O)cccc32)cc1 (configuration not stated),-4,20,12,13,38*,10
CCCCNC(=O)C(NC(=O)c1ccc(C(F)(F)F)cc1)C(=O)c1ccccc1 (configuration not stated),nt,nt,nt,nt,8,nt
C=C(C)C(=O)Nc1cccc(C2=NOC3(C2)CC(C(N)=O)N(C(=O)c2ccc(Cl)cc2)C3)c1 (configuration not stated),nt,9,1,3,nt,nt
COc1ccc(Cc2nc(=S)[nH][nH]2)cc1Br,2,4,4,13,1,nt
C#CCOc1ccc(/C=C2/C(=O)N(c3ccc(S(N)(=O)=O)cc3)N=C2C)cc1OC,nt,nt,nt,nt,29,nt
O=C1C2C(c3ccc(F)cc3)N3C(=O)N(c4ccccc4)C(=O)[C@@]3(Cc3ccccc3)C2C(=O)N1C1CCCCC1 (some centres not stated),nt,3,5,-6,nt,nt
COc1ccc2[nH]c(=O)c(CN(C3CCCCC3)C(c3nnnn3Cc3ccco3)C(C)C)cc2c1 (configuration not stated),2,nt,nt,nt,nt,33*
CC(C)COc1ccc(-c2nn(-c3ccccc3)cc2/C=C2/SC(=S)N(CC(=O)O)C2=O)cc1,0,98*,71,10,-4,-1
O=C(Cn1nnc(-c2ccccc2Cl)n1)Nc1cccc(S(=O)(=O)N2CCCC2)c1,nt,-3,-1,5,9,nt
CN1CCC(=O)N(C(CC#N)c2ccccc2)CC1 (configuration not stated),nt,6,-2,8,nt,nt
Cc1ccc(C2C(C#N)=C(N)Oc3n[nH]c(-c4ccccc4)c32)o1 (configuration not stated),-1,7,10,nt,4,88*
CCN1/C(=C/C=C/c2oc3ccc4ccccc4c3[n+]2CC)Oc2ccc3ccccc3c21,nt,98*,99*,13,nt,1
CN(C)C=NS(=O)(=O)c1cccn1-c1ncc(C(F)(F)F)cc1Cl,nt,0,10,0,nt,nt
Clc1ccc(OCCSc2ncccn2)c2ccccc12,-4,2,96*,10,13,5
CCOC(=O)c1ccc(N2CCCCC2)c(NS(=O)(=O)c2cccc(C(F)(F)F)c2)c1,-9,1,88*,15,9,11
Cc1cc(C(=O)N/N=C/c2ccc([N+](=O)[O-])s2)n[nH]1,4,nt,nt,nt,6,-3
CCOc1cc(C2C(C#N)=C(N)Oc3n[nH]c(C)c32)ccc1OCCN1CCOCC1 (configuration not stated),-3,0,-5,-6,5,48*
COc1ccc(C2CC(=O)C=C(c3cccc(OC(F)(F)F)c3)C2)cc1 (configuration not stated),nt,1,2,12,nt,nt
COc1ccccc1-c1sc2cc3c(cc2c1C#Cc1cncn1C)OCO3,nt,50,90*,13,-1,nt
CSc1ccc(Cl)c(C(=O)NCCOc2cc(C)ccc2C(C)C)c1,2,97*,99*,-1,-9,21
COc1ccc(/C=C/C(=O)c2ccc([N+](=O)[O-])o2)cc1OC,70*,nt,nt,nt,-10,-25
O=[N+]([O-])c1ccc(NN=Cc2cc(Br)ccc2O)nc1,nt,59,93*,37*,3,nt
